Records with an inconclusive call do not appear. Calls of active or inactive are those of the source. Unless noted, calls follow the shape of the dose curve; as a rule, active = well fitted curve in either direction with a large enough effect (not every such curve was filed as active); inconclusive = small, poorly fitted or top-dose-only effect, or another doubt; inactive = flat fitted curve, though single readings scatter.

Consider eight molecules from PubChem BioAssay (NCATS).

Experiment [1] addresses Lysosomal acid glucosylceramidase (Homo sapiens) (UniProt P04062). In words: Glucocerebrosidase-p2 (AID 348; in the data active = potency below about 10 µM; also: potency is read from the fitted curve at half-maximal effect). The note with it: purified GBA, blue fluorogenic substrate, 40 min. The gist of the method: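 Compounds titrated from 0.6 nM upwards against 0.2 nM enzyme in pH 5.9 citric acid/KH2PO4, taurocholate, tween-20; blue fluorogenic substrate 80 uM, 40 min room temperature, stopped and read Ex 365/Em 440 for AC50.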

The nature of experiment [2]: AP1 Signaling Pathway (AID 357).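 Also: ME-180 reporter cells stimulated with EGF at its EC50 level; % is scaled to controls: 0 for no effect and ±100 for the full control effect.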 The note with it: ME-180 AP-1-bla reporter, EGF-induced, beta-lactamase ratio, 5 h; at 7.69 µM (top of the series) unless noted. The method, boiled down:
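First, ME-180 AP-1-bla cells were cultured overnight at 37 °C in low-serum Opti-MEM. Next, titrated compounds with EC50 EGF were incubated 5 hours. Finally, CCF4 was added for 2.5 hours and the 460/530 nm ratio recorded.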

The target in experiment [3] is Cytochrome P450 1A2 (Homo sapiens) (UniProt P05177). In words: p450-cyp1a2 (AID 410; calls by dose curve; also: potency is read from the fitted curve at half-maximal effect;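 as to activity change, negative = inhibition: -100% = full effect of reference inhibitor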). The note with it: recombinant CYP1A2, luciferin-ME demethylation, luminescence; series mostly up to 57 µM. The method, boiled down:
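Luminescent readout of luciferin formed from Luciferin-ME by human CYP1A2; data normalized against complete inhibition by 57 uM furafylline. Enzyme 20nM, substrate 100uM at Km, 100mM KPO4 buffer, 60 min reaction at room temperature.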

A short description of experiment [4]: NFAT Signaling Pathway (AID 444).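 Also: carbachol stimulus at about its EC50 of 1 µM final; % is scaled to controls: 0 for no effect and ±100 for the full control effect.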 The note with it: Jurkat NFAT-bla M1, carbachol, beta-lactamase ratio, 5 h; at 7.69 µM (top of the series) unless noted. The method, boiled down: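 Jurkat cells carrying an NFAT-driven β-lactamase reporter and co-transfected muscarinic M1 receptor were treated with compound plus carbachol (1 uM final, an EC50 level) for 5 h at 37 °C. CCF4 loading followed for 1 h at RT; 460/530 nm ratio gave %activity.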

A short description of experiment [5]: Stat Signaling Pathway (AID 446).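 Also: ME-180 cervical cancer cells given 40 pM IL-6 alongside compound; SIE-controlled beta-lactamase reporter measured as 460/530 nm FRET emission ratio; % is scaled to controls: 0 for no effect and ±100 for the full control effect.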 The note with it: ME-180 SIE beta-lactamase reporter, IL-6 stimulated, 5 h; at 7.69 µM (top of the series) unless noted. The method, boiled down: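 Screening format detects activators and inhibitors alike: ME-180 SIE-bla cells stimulated at 40 pM IL-6 for 5 hrs with compound, then dual-emission beta-lactamase read at 405 nm excitation.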

Experiment [6] concerns the target Glucocorticoid receptor (Homo sapiens) (UniProt P04150). Description: GR-GFP Redistribution (AID 450;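 active = compounds whose dose series gives a full or clear partial fitted curve of increased nuclear translocation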; also: potency is read from the fitted curve at half-maximal effect). The note with it: U2OS GR-GFP nuclear translocation, laser cytometry, 2 h.
Experiment [7] has the same target. In words: GR-EFC Redistribution (AID 451; calls by dose curve; also: potency is read from the fitted curve at half-maximal effect). The note with it: CHO-K1 GR-EFC translocation, beta-gal luminescence, 2 h. The gist of the method: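 CHO-K1 cells stably expressing nuclear-localized β-gal enzyme acceptor and GR fused C-terminally to the enzyme donor fragment; ligand-driven nuclear translocation restores β-gal by complementation. Compounds titrated up to 46 uM final, 2 h at 37 °C; luminescence read.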

Experiment [8] deals with Mitogen-activated protein kinase 10 (Mus musculus) (UniProt Q61831). Description: JNK3 AlphaScreen Assay (AID 530).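 Also: kinase came from lysate of stimulated human HepG2 cells; signal reports phosphorylation of biotinylated GST-cJun 1-79 at Ser73 with 10 µM ATP; % is scaled to controls: 0 for no effect and ±100 for the full control effect.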 The note with it: JNK3 lysate, c-Jun phosphorylation; series mostly up to 57.1 µM. The gist of the method: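 Inhibitors reduce antibody binding to phosphorylated biotin-cJun, lowering AlphaScreen luminescence. Lysates from HepG2 cells pre-activated by IL-1beta plus TNF-alpha supplied JNK3; compounds were titrated.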
(Bead proximity is the source of the signal in Alpha formats.)

Experiment [9] addresses Cytochrome P450 2C19 (Homo sapiens) (UniProt P33261). Description: qHTS Assay for Inhibitors and Substrates of Cytochrome P450 2C19 (AID 899; active = well fitted curve in the direction sought with a large enough effect; an effect the other way counts as inactive or inconclusive; also: potency is read from the fitted curve at half-maximal effect; nearly all actives have a fitted effect of over 60% in size). The note with it: recombinant CYP2C19, luciferin-H EGE luminescence; series mostly up to 57.1 µM. The gist of the method:
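Human CYP2C19 (5nM) with Luciferin-H EGE at 10uM (its KM) in 50mM KPO4 was preincubated with compound for 10 min at 37C. NADPH regeneration started a 60 min 37C reaction. Luciferin was read by luminescence, normalized to 57uM ketoconazole.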

The nature of experiment [10]: Confirmation and Secondary Assay for Modulators of Hemoglobin Beta Chain Splicing at IVS2 654 locus (AID 910; active = well fitted curve in the direction sought with a large enough effect; an effect the other way counts as inactive or inconclusive;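 also: per-well total GFP intensity by laser scanning cytometry after 2-day treatment; % of control where 0% means no effect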). The note with it: HeLa EGFP-654 splicing reporter, GFP fluorescence, 48 h; series mostly up to 38.3 µM. The gist of the method:
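HeLa cells stably carrying EGFP interrupted by mutant beta-globin IVS2-654 intron (CMV-driven) were treated with compound for 2 days at 37C; corrected splicing was scored as total peak GFP intensity per well (488 nm excitation, 500-520 nm emission).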

A short description of experiment [11]: Confirmation and Secondary Assay for Modulators of Hemoglobin Beta Chain Splicing at IVS2 705 locus (AID 930; active = well fitted curve in the direction sought with a large enough effect; an effect the other way counts as inactive or inconclusive;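 also: HeLa cells stably expressing the EGFP-705 splicing reporter; GFP fluorescence per well restored by corrected splicing of the IVS2-705 intron in EGFP; % of control where 0% means no effect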). The note with it: HeLa EGFP-705 splicing reporter, GFP fluorescence, 48 h; series mostly up to 38.3 µM. The method, boiled down:
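Stable HeLa line with EGFP disrupted by mutant beta-globin intron 2 (705). Overnight attachment, then 2 days of compound at 37C, 5% CO2. Signal: peak GFP intensity summed over objects 5-250 µm.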

A short description of experiment [12]: qHTS Assay for Lipid Storage Modulators (AID 1519; calls by dose curve). The note with it: Drosophila S3 cells, BODIPY lipid droplet/cell ratio, laser cytometry, cells loaded with oleic acid; for activity change, negative = inhibition: at 57.5 µM (top of the series). The gist of the method:
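Cells seeded at 5,000 per well were treated with compounds over a concentration series and loaded with oleic acid (400 uM, as added). Lipid droplet fluorescence (488 nm excitation, 500-530 nm channel) was read by laser-scanning cytometry and normalized to 20 uM Triacsin C.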
(qHTS replaces the single test concentration by a dilution series.)

Experiment [13] concerns the target Ubiquitin carboxyl-terminal hydrolase 1 (Homo sapiens) (UniProt O94782). Description: Inhibitors of USP1/UAF1: Pilot qHTS (AID 504865; active = well fitted curve in the direction sought with a large enough effect; an effect the other way counts as inactive or inconclusive; also: nearly all actives have a fitted effect of over 35% in size; also: potency is read from the fitted curve at half-maximal effect). The note with it: purified USP1/UAF1, Ub-rhodamine cleavage fluorescence; series mostly up to 54.9 µM. The method, boiled down: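 Deubiquitinase activity followed as kinetic rhodamine fluorescence release from 150 nM Ub-Rho. 1 nM USP1/UAF1 with compound, after 15 min room-temperature preincubation, in HEPES pH 7.8 buffer containing TCEP, EDTA, BSA and Tween-20.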

The nature of experiment [14]: Primary qHTS for small molecule stabilizers of the endoplasmic reticulum resident proteome: Secreted ER Calcium Modulated Protein (SERCaMP) assay (AID 1508630; active = well fitted curve in the direction sought with a large enough effect; an effect the other way counts as inactive or inconclusive; also: % is scaled to controls: 0 for no effect and ±100 for the full control effect). The note with it: SH-SY5Y GLuc-SERCaMP (Gaussia luciferase released on ER calcium loss) secretion, thapsigargin, luminescence; series mostly up to 38.4 µM. The gist of the method:
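GLuc-SERCaMP-expressing SH-SY5Y cells, pretreated 16 h with compound, are challenged with thapsigargin to empty ER calcium stores; after 4 h, coelenterazine is added directly to the medium and luminescence is imaged.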

Experiment [15] addresses 3',5'-cyclic-AMP phosphodiesterase 4B (Homo sapiens) (UniProt Q07343). In words: qHTS Assay for Inhibitors of PDE-IV (AID 607; active = well fitted activation curve with a large enough effect in the main read-out, with a control signal flat, not every such curve was filed as active; also: % of control where 0% means no effect). The note with it: HEK293 ACTOne CNG channel cells, membrane potential fluorescence; series mostly up to 22.9 µM. The gist of the method:
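The readout is membrane depolarisation from a cAMP-sensing CNG channel, detected with a potential dye at ex 535/em 590. Cells were HEK293-derived (endogenous PDE-IV) at 1000 cells/well, titrated up to 22.9 uM final.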

The target in experiment [16] is Cytochrome P450 3A4 (Homo sapiens) (UniProt P08684). In words: qHTS Assay for Activators of Cytochrome P450 3A4 (AID 885; active = well fitted curve in the direction sought with a large enough effect; an effect the other way counts as inactive or inconclusive; also: nearly all actives have a fitted effect of over 65% in size). The note with it: recombinant CYP3A4, Luciferin-PPXE luminescence, 60 min; series mostly up to 57.1 µM. The gist of the method:
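Steps: enzyme/substrate mix dispensed; compound added, 10 min RT; NADPH regeneration solution added, 60 min RT; luciferin detection buffer stops reaction; 20 min later luminescence measured.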

The mark [17] stands for this setting: measured here: cell count channel max response.
[18] abbreviates: measured here: lipid channel max response.

Chain of Glucocorticoid receptor (Homo sapiens) (P04150 whole entry, looked up, the tested form may be a part): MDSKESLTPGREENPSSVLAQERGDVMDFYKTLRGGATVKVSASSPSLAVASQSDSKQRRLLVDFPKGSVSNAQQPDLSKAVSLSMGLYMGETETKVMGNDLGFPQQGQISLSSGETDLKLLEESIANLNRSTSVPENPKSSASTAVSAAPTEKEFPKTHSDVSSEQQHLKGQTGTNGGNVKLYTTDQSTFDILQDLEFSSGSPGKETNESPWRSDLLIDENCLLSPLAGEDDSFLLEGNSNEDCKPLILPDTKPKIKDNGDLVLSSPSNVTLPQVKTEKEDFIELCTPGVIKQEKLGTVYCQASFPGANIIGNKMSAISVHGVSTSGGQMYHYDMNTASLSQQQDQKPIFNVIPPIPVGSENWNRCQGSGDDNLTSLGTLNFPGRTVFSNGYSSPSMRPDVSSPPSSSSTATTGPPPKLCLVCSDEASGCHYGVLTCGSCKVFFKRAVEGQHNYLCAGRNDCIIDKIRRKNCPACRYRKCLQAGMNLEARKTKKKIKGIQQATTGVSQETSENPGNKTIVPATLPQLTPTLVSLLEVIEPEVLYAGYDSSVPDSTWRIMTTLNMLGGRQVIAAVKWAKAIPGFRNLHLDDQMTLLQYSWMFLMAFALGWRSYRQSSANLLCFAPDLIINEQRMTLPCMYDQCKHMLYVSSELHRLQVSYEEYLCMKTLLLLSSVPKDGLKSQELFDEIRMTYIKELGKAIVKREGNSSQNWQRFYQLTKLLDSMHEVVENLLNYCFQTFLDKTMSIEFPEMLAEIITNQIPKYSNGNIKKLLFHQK
Chain of Ubiquitin carboxyl-terminal hydrolase 1 (Homo sapiens) (O94782 whole entry, looked up): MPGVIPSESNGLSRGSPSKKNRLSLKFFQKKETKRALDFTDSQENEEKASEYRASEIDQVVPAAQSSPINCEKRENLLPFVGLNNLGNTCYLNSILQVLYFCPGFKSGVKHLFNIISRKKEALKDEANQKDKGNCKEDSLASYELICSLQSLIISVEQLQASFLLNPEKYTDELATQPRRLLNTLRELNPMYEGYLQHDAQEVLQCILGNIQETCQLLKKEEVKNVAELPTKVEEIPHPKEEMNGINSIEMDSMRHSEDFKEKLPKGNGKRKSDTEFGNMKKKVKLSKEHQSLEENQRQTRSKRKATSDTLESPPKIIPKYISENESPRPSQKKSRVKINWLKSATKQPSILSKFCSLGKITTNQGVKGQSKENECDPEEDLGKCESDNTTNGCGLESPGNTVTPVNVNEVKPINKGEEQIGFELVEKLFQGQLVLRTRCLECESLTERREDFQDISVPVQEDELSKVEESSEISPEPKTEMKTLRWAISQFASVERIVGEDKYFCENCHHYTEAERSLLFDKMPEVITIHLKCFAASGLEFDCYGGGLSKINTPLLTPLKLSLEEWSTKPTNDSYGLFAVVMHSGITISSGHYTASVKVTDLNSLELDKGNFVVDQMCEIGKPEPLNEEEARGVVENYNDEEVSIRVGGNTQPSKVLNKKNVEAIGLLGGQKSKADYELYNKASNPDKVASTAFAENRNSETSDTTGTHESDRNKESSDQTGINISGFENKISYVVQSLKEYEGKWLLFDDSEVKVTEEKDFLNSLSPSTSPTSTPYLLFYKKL
Chain of Cytochrome P450 1A2 (Homo sapiens) (P05177 whole entry, looked up): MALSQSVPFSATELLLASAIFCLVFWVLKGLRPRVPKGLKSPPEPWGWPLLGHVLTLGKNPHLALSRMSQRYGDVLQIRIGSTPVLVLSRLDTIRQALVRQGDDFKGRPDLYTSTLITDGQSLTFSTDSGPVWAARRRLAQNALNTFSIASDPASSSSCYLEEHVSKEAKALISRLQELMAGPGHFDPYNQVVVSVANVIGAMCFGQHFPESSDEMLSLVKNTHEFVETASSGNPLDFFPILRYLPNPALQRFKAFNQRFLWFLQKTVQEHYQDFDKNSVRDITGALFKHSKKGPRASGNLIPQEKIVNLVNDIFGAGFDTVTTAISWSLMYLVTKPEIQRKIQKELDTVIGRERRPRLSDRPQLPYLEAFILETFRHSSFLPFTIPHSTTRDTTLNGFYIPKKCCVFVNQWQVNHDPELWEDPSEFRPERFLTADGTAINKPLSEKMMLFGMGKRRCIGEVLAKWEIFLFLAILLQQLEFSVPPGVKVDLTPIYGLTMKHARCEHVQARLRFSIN
Chain of 3',5'-cyclic-AMP phosphodiesterase 4B (Homo sapiens) (Q07343 whole entry, looked up): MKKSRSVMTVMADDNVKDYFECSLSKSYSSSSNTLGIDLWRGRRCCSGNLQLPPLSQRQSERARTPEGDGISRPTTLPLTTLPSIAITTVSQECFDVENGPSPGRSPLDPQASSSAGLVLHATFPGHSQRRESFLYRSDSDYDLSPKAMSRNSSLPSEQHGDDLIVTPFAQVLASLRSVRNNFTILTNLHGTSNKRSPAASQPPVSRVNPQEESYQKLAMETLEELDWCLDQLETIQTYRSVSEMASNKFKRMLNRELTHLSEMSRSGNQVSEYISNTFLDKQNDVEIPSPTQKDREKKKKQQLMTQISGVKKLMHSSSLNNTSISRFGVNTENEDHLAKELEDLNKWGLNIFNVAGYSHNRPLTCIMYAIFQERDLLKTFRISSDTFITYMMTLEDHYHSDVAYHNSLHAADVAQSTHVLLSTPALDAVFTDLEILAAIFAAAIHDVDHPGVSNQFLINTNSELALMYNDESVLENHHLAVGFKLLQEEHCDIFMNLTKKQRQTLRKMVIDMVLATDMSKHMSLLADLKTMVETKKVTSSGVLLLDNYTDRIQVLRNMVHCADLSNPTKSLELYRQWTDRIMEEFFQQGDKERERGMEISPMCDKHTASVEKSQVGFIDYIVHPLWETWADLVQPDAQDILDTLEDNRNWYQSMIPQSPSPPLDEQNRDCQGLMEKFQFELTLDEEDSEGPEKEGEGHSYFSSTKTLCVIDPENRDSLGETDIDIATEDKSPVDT
Chain of Lysosomal acid glucosylceramidase (Homo sapiens) (P04062 whole entry, looked up): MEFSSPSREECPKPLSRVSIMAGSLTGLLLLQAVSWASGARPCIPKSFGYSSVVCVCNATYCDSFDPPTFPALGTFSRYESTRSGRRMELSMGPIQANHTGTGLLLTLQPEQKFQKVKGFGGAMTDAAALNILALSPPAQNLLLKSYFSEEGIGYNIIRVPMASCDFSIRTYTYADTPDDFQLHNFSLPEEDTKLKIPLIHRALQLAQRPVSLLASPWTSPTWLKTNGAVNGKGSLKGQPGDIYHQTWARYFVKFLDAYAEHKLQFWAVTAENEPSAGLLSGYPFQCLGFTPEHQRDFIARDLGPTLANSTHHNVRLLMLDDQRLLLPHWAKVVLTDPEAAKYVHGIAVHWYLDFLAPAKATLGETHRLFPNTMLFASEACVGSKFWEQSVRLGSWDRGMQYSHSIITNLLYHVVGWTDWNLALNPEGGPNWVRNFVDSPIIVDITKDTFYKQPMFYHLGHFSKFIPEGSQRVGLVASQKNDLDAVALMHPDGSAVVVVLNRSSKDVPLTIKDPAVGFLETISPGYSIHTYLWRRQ
Chain of Cytochrome P450 2C19 (Homo sapiens) (P33261 whole entry, looked up): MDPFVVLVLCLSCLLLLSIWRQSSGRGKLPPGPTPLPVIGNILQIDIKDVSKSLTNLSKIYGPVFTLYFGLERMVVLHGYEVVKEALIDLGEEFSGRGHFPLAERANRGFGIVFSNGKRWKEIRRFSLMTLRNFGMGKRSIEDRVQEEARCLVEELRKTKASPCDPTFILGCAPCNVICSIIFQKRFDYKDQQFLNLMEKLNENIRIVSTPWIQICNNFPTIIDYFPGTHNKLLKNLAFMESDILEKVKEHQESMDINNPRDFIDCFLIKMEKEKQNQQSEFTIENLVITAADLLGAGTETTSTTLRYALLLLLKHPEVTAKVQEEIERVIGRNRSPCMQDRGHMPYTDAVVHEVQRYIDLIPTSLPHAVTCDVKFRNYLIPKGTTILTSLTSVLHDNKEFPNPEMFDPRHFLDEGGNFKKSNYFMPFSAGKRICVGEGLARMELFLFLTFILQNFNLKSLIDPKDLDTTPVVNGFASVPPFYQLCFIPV
Chain of Cytochrome P450 3A4 (Homo sapiens) (P08684 whole entry, looked up): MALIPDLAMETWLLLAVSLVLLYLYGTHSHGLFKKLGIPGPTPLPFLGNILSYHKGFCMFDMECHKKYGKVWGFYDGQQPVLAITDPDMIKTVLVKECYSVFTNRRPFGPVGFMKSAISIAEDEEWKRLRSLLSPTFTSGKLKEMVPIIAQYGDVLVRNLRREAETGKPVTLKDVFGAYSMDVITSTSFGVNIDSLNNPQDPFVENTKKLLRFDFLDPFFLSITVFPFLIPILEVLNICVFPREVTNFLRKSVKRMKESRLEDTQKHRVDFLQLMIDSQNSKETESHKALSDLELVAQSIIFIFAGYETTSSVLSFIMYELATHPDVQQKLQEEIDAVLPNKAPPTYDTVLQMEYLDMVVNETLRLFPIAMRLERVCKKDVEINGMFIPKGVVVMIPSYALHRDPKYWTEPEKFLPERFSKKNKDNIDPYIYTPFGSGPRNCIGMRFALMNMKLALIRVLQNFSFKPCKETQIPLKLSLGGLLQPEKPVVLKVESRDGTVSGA

Turning to `c1csc(CNc2ncncc2-c2ccc3c(c2)OCO3)c1`, the Potency in experiment [1] is > 11.4 µM (inactive); in experiment [3] it was 0.2 µM (active); in experiment [6], > 46 µM (inactive); in experiment [7], > 46 µM (inactive); in experiment [9], 0.794 µM (active). Moreover, the activity change, negative = inhibition in experiment [2] was -9.82% (inactive); in experiment [4] it was -6.2% (inactive); in experiment [12], 6.61% (inactive). Moreover, the activity, negative = inhibition in experiment [5] was 6.16% (inactive). Moreover, the molecule was called inactive in [8], in experiment [10] and in [11]. The max response in experiment [12] (setting [17]) turned out to be 0.346%; in [12] (setting [18]), 8.95%. Further, the Potency result in [13] and in [14] was “inactive” each time.

As for `Cc1nc2cnc(N3CCOCC3)nc2n(CCC#N)c1=O`, the Potency in [1] is > 11.4 µM (inactive); in experiment [3], 12.6 µM (active); in experiment [6] it was > 9.22 µM (inactive); in [7], > 46 µM (inactive). In addition, the activity change, negative = inhibition in experiment [2] is 2.45% (inactive); in [4] it was -9.52% (inactive); in [12], 5.38% (inactive). Further, the activity, negative = inhibition in experiment [5] was 21.2% (inactive). Further, the molecule was called inactive in experiment [8]. The max response in experiment [12] (setting [17]) is 1.22%; in [12] (setting [18]) it was 11.9%. Further, the Potency entry in experiment [14] is “inactive”.

As for `Cc1noc(C)c1-c1cc(NCc2ccccc2)ncn1`, the Potency in experiment [1] is > 11.4 µM (inactive); in experiment [3], 5.01 µM (active); in [6] it was > 46 µM (inactive); in experiment [7] it was > 46 µM (inactive). Besides, the figures for the activity change, negative = inhibition in experiment [2], in [4] and in experiment [12] were -3.94% (inactive), -10.6% (inactive) and 9.87% (inactive), respectively. Besides, in experiment [5], the activity, negative = inhibition was -12.8% (inactive). Further, the outcome in [8], in experiment [10] and in experiment [11] was inactive. In addition, the Potency entry in experiment [15], in experiment [13] and in [14] was “inactive” throughout. Further, the max response in [12] (setting [17]) worked out at 11.1%; in experiment [12] (setting [18]), 18%.

Turning to `CN(C)c1nc(-c2ccoc2)nc2ccccc12`, the Potency in experiment [1] is > 11.4 µM (inactive); in [3], 0.501 µM (active); in [6] it was > 46 µM (inactive); in [7], > 46 µM (inactive); in experiment [13] it was 56.2 µM (active). Besides, the values for the activity change, negative = inhibition in experiment [2], in experiment [4] and in [12] were -8.03% (inactive), -9.32% (inactive) and 8.68% (inactive), respectively. For the same molecule, in experiment [5], the activity, negative = inhibition was 6.57% (inactive). For the same molecule, the molecule was classed as inactive in [8], in [10] and in experiment [11]. The Potency entry in [16] and in experiment [14] was “inactive” in each case. Further, the values for the max response in [12] (setting [17]) and in [12] (setting [18]) were 8.73% and 18.5%, respectively.

For `COCC(=O)N1CCC2(CC1)CN(C(=O)Nc1cccc(F)c1)C2`, the Potency is > 11.4 µM (inactive) in experiment [1] and > 46 µM (inactive) in [7]. The activity change, negative = inhibition was -27.6% (inactive) in experiment [2], 9.78% (inactive) in experiment [4] and 8.39% (inactive) in experiment [12]. The Potency entry in experiment [3], in [15] and in experiment [14] was “inactive” throughout. The activity, negative = inhibition in experiment [5] was -2.66% (inactive). Moreover, in experiment [8], the molecule was called inactive. The max response in experiment [12] (setting [17]) was 17.5%; in [12] (setting [18]), 29%.

Take `Cn1cccc1C(=O)N1CCC[C@@]2(CCN(Cc3ccc(C#N)cc3)C2)C1`: the results for the Potency in experiment [1] and in experiment [7] were > 11.4 µM (inactive) and > 46 µM (inactive), respectively. For the same molecule, the results for the activity change, negative = inhibition in experiment [2], in experiment [4] and in experiment [12] were -2.05% (inactive), -13.8% (inactive) and 4.84% (inactive), respectively. In addition, the Potency result in experiment [3], in experiment [15] and in experiment [14] was “inactive” each time. Besides, the activity, negative = inhibition in experiment [5] is -3.28% (inactive). Also, the call in [8] was inactive. The max response amounted to 7.42% in experiment [12] (setting [17]) and 16.5% in experiment [12] (setting [18]).

Consider `O=C(Nc1cccc(F)c1)N1CCC2(CC1)CCN(C(=O)c1csnn1)CC2`, for which the Potency in [1] was > 11.4 µM (inactive); in experiment [7] it was > 46 µM (inactive). Besides, the activity change, negative = inhibition is -8.39% (inactive) in experiment [2], 26.3% (inactive) in [4] and 5.59% (inactive) in experiment [12]. Besides, the Potency entry in experiment [3], in experiment [15] and in experiment [14] was “inactive” each time. Further, in experiment [5], the activity, negative = inhibition was -9.77% (inactive). Further, in experiment [8], the outcome was inactive. The max response in experiment [12] (setting [17]) is 12.6%; in [12] (setting [18]) it was 21.6%.

Turning to `O=C(c1csnn1)N1CCC2(CC1)CN(Cc1cc(C(F)(F)F)cc(C(F)(F)F)c1)C2`, the Potency in [1] was > 11.4 µM (inactive); in experiment [7], > 46 µM (inactive). In addition, the activity change, negative = inhibition in experiment [2] is 15.8% (inactive); in experiment [4], -21.8% (inactive); in [12] it was -4.63% (inactive). The Potency result in experiment [3] and in [14] was “inactive” in each case. Besides, the activity, negative = inhibition in [5] was 3.59% (inactive). In addition, the molecule was classed as inactive in experiment [8]. The max response in experiment [12] (setting [17]) was determined as 8.43%; in experiment [12] (setting [18]), 5.85%.
